# Assay results published in PubChem BioAssay (NCI).
# The panel holds about 83,000 compounds, 20% with a hit somewhere; the sample as a whole holds those more often.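 Compound tested at a single concentration for 48 hours in 96-well plates; a percent growth value below 10 was scored as active.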 A number with no mark means an inactive call. Active and inactive are the calls of the source.
# Tested on: UACC-62 melanoma
# Test: NCI-60 one-dose screen, 48 h (100 = growth as untreated, 0 = no growth, -100 = all killed)
# Conditions: 10 µM unless noted
# Protocol: Growth inhibition of the UACC-62 human tumor cell line is measured as a screen for anti-cancer activity. Cells are grown in 96 well plates and exposed to the test compound for 48 hours. Compounds are tested at a single concentration, which is 10^-5 M for most compounds. The reported endpoint is percent growth (GI% or GIPRCNT), where numbers from 0 - 100% represent growth inhibition, and numbers from -100% - 0 represent cell death. For example, a value of 40 represents 60% growth inhibition. A value of 0 means no net growth occurred over the course of the experiment. A value of -40 indicates 40% of cells at the beginning of the experiment died by the end of the experiment. A value of -100 means all cells are dead at the end of the experiment.
# NCI-60 Human Tumor Cell Lines Screen was performed using the standard one-dose NCI protocol, which is described in more detail at https://dtp.cancer.gov/discovery_development/nci-60/default.htm.
# Compounds with GIPRCNT values below 10 were considered active. Activity score was based on GIPRCNT using the following formula: […]
# Score is 0 for GIPRCNT values of 100 or above, 50 for GIPRCNT values of 0, and 100 for GIPRCNT values of -100.
row,Structure (SMILES),growth
1,C=C1C(=O)O[C@H]2[C@H]1CC/C(COC(=O)CCCC(=O)OC/C1=C/CC[C@@]3(C)O[C@H]3[C@H]3OC(=O)C(=C)[C@@H]3CC1)=C\CC[C@@]1(C)O[C@@H]21,-18.7% (active)
2,Oc1ccccc1/C=N/c1ccccn1,106%
3,O=C(CSc1nnc(-c2cc3c([nH]c4ccccc43)c(-c3cccc(O)c3)n2)n1-c1ccccc1)c1ccccc1,69.8%
4,O=C(NCCNc1nccc(-c2c(-c3cccc(O)c3)nc3sccn23)n1)Nc1cccc(C(F)(F)F)c1,29.4%
5,O=C(Nc1ccccc1Cl)c1c[nH]c(=O)c(-c2ccc(N3CCCOC4(CC4)C3)cc2)c1,63.5%
6,COc1ccc(OCC(O)CN2CCN(c3ccc(Cl)cc3)CC2)cc1 (stereo not given),84.9%
7,CC1=C[S+](c2ccccc2)c2cccc3cc4ccccc4c1c23 (stereo not given),-85.2% (active)
8,C=CCOc1ccc(/C(Cl)=N/N=C(\Cl)c2cc(OC)c(OC)c(OC)c2)cc1,64.5%
9,Cc1cccc(Cc2cnc(NC(=O)CCc3ccc(C)o3)s2)c1,21.6%
10,O=C(O)c1cn(C2CC2)c2cc(N3CCN(C(=O)CSc4nc(NS(=O)(=O)c5ccccc5)cc(=O)[nH]4)CC3)c(F)cc2c1=O,83.8%
11,CC1(C)N=C(N)N=C(N)N1c1cccc(CCCCc2ccccc2)c1,-9.07% (active)
12,CC(CN(C)C)CN1c2ccccc2CCc2ccccc21 (stereo not given),77.1%
13,COc1ccc(-c2nn(-c3ccc(NC(=O)Nc4ccc(Cl)c(Cl)c4)cc3)cc2-c2ccncc2)cc1Cl,9.56% (active)
14,Cl[C@@H]1CCO[C@H](c2cc3ccccc3c3ccccc23)C1,85.2%
15,COc1cc(-c2nc(SCC(=O)Nc3ccc(C(C)=O)cc3)[nH]c(=O)c2C#N)cc(OC)c1OC,36%
16,Cc1[nH]n(C(=O)c2ccncc2)c(=O)c1N=Nc1ccc(S(=O)(=O)Nc2ccncn2)cc1,98.8%
17,O=C(Nc1cccc(-n2ccc3c(NC(=O)c4ccccc4)nccc32)c1)Nc1cc(C(F)(F)F)cc(C(F)(F)F)c1,11.6%
18,O=C(/C=C/c1ccco1)c1cccc(Nc2nc(Nc3ccccc3)nc(Nc3ccccc3)n2)c1,80.3%
19,N#CC1=C(N)Oc2c(ccc3ccccc23)C1c1cc(=O)oc2ccc(Cl)cc12 (stereo not given),36.5%
20,Nc1ncnc2c1c(-c1ccc(Oc3ccccc3)cc1)nn2C[C@@H]1SSC[C@H]1O,-70.4% (active)

row,Structure (SMILES),growth
1,CCCCCCCCCCCCCCCCCCNCc1ccc(Cl)cc1,-46.7% (active)
2,O=C(Nc1ccccc1F)Nc1ccccc1Cl,73.2%
3,CCc1cccc(-c2ccccc2)c1,103%
4,O=C(O)c1ccccc1C(=O)c1ccc(I)cc1,105%
5,O=C(NCCNc1nccc(-c2c(-c3cccc(O)c3)nc3sccn23)n1)c1ccccc1,0.903% (active)
6,COc1ccc(-c2c(NC(=O)Nc3ccc(Cl)c(C(F)(F)F)c3)cnn2-c2ccc(S(N)(=O)=O)cc2)cc1,41.2%
7,COc1ccc2c(c1)/C(=C/c1c(-c3cc(OC)c(OC)c(OC)c3Br)nc3sccn13)C(=O)N2,69.2%
8,Cc1ccc(NC(=O)CN2CCOCC2)cc1Cl,92.7%
9,Nn1c(SCC(=O)Nc2cc(Cl)c(Cl)cc2Cl)nnc1-c1cc(F)c(Cl)cc1Cl,146%
10,CC(CCC(=O)O)[C@H]1CCC2C3C(=O)C[C@@H]4CC(=O)CC[C@]4(C)C3CC(=O)[C@@]21C (stereo not given in full),93.2%
11,O=C1c2ccccc2OC=C(c2ccccc2)N1CCCCNc1ccc(F)cc1,76.3%
12,C=C1C(=O)O[C@H]2[C@H]1CC/C(COC(=O)c1ccc3ccccc3c1)=C\CC[C@@]1(C)O[C@@H]21,-73% (active)
13,CC1(C)CC(=O)C2=C(C1)OC1=C(C(=O)CC(C)(C)C1)C2c1ccc(OCc2cn(-c3ccc(F)cc3F)nn2)cc1,58.6%
14,Nc1nc(Cl)cc(NCCCCNc2cc(Cl)nc(N)n2)n1,101%
15,COc1ccc(-c2nn(-c3ccc(NC(=O)c4cc(Cl)cc(Cl)c4)cc3)cc2-c2ccncc2)cc1Cl,63.5%
16,CC(=O)Cc1cccnc1,95.6%
17,COc1ccc(-c2ccc(NC(=O)Nc3ccc(Cl)c(C(F)(F)F)c3)c(C)n2)cc1,65.6%
18,CSc1ccc(C(=O)C[n+]2cccc(C)c2)cc1,95.1%
19,COc1ccc(Cl)cc1NC(=O)c1cc2c([nH]1)-c1nc(N)sc1CCC2,93.1%
20,c1ccc2c(c1)Oc1cccnc1-n1nccc1-2,84.7%
